Compounds with a hit are over-represented: about 6.2% of the library has one in this group of screens.
LASV entry inh = blocks Lassa virus binding to or entry into cells | Potency, µM (highest dose often 37.9 µM), inactives show at the highest dose activity change, negative = inhibition, most hits filed as inhibitors | actives 1.2% (n = 300,000) | Lassa virus pseudotype entry inhibition, cell reporter; calls by dose curve; tested in HEK293 cells; further: potency means the concentration at half of the fitted maximal effect; nearly all actives have a fitted effect of over 50% in size
FMDV inh = antivirals against foot and mouth disease virus; FMDV antiviral cell-based qHTS; Potency, µM (highest dose often 57.9 µM), for the others: at the top dose activity change, negative = inhibition, actives largely listed as inhibitors; actives 1.2% (n = 410,000); AID 1159524; calls by dose curve; tested in HEK293T cells; further: read-out not given here; potency means the concentration at half of the fitted maximal effect; nearly all actives have a fitted effect of over 45% in size
HCMV antiviral = human cytomegalovirus inhibition. actives 4.5% (n = 410,000). activity change, negative = inhibition, % at 57.5 µM. HFF cells, HCMV-luciferase reporter, 72 h; active compounds read low; in the data active means activity change below about -60%; inconclusive means no clear call, values can overlap the other calls; inactive means above about -39%
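Compounds were evaluated in HFFs infected with an HCMV luciferase reporter virus (MOI 1 PFU/cell). Luciferase in lysates collected 72 h post infection served as the replication measure.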
Marburg entry inh = inhibitors of Marburg virus binding or cell entry | Marburg virus pseudotyped entry inhibition, cell reporter | Potency, µM (doses to about 37.8 µM), for the others: top-dose activity change, negative = inhibition, usual class: inhibitors | actives 1.8% (n = 300,000) | AID 540276; calls by dose curve; tested in HEK293 cells; further: potency means the concentration at half of the fitted maximal effect
An asterisk follows results filed as active; ? = inconclusive; nt = no result shown; ! = a repeat was not active; [ ] = another dose, or the depositor's remark. On the % scale 0 is the no-effect control and ±100 the full control effect.

SMILES	LASV entry inh	FMDV inh	HCMV antiviral	Marburg entry inh
COc1ccc(C2c3ccc4ccccc4c3Oc3ncn(CCO)c(=N)c32)cc1OC (stereo not given)	nt	-12.5%	nt	6.9%
CC1=C(C(=O)Nc2cccnc2)C(c2ccccc2)n2nc(-c3ccc(O)cc3)nc2N1 (stereo not given)	5.6%[46.1 µM]	6.9%	26.0	1.5%[46.1 µM]
FC(F)(F)c1cccc(Cc2noc(CN3CCC(c4ccncc4)CC3)n2)c1	?	-4.2%	-80.2*	?
COc1ccc(/C=C/C(=O)c2cc(Br)ccc2OC(=O)c2ccco2)cc1OC	?	11.5%	20.6	5.8µM*!
N#CC1=C(Nc2ccccc2Cl)SC(c2ccccc2O)NC1=O (stereo not given)	nt	26.4%	?	nt
CNC(=O)c1sc(N2N=C3/C(=C/c4ccccc4)CCCC3C2c2ccccc2)nc1C (stereo not given)	?	?	-39.1	?
CCCN1CCN(C(=O)c2cnn(-c3ncc4c(n3)-c3ccccc3CCC4)c2COC)CC1	nt	-12.0%	nt	nt
CC1(c2ccccc2)OC(C(=O)O)=CC1=O (stereo not given)	nt	-10.8%	nt	nt
COc1ccc(-c2nn(-c3ccccc3)cc2/C=C2/SC(=S)N(CCC(=O)O)C2=O)c(C)c1	2.2%[46.1 µM]	31.6µM*	-20.7	?
COc1ccc(NC(=O)Cn2c(=O)n(-c3ccc(C)c(C)c3)c(=O)c3c(C)c(C)sc32)cc1	-3.5%[46.1 µM]	-14.5%	-16.3	3.8%[46.1 µM]
CCc1nnc(NC(=O)c2nc(S(=O)(=O)Cc3ccc(C)cc3)ncc2Cl)s1	?	28.2µM*	-100.7*	?
COc1cc(/C=N/NC(N)=O)c(Br)cc1OCC(=O)Nc1ccccc1C	?	-7.2%	-26.0	11.2µM*
O=C(CN1C(=O)c2ccccc2C1=O)NCC1Cc2cccc(-c3ncccn3)c2O1 (stereo not given)	nt	2.9%	nt	nt
O=C(Nc1cc(Cl)cc(Cl)c1)N[C@@H]1CC[C@@H](CCNS(=O)(=O)c2cccc(F)c2)O[C@@H]1CO	nt	?	-13.0	nt
Cc1ccc(C(C)NC(=S)NC2CCCCC2)c(C)c1 (stereo not given)	nt	-24.7%	-77.7*	nt
COc1cc(S(=O)(=O)Nc2ccc3nc(C)sc3c2)ccc1NC(C)=O	nt	6.0%	-88.3*	nt
CCN(CC(=O)Nc1c(F)cccc1F)C(=O)c1ccc(Cl)c(S(=O)(=O)N2CCCC2)c1	-18.0%	21.6%	-11.0	-6.1%
O=S(=O)(Oc1ccccc1)c1ccc(Cl)c(Cl)c1	0.0%[46.1 µM]	3.6%	-5.3	0.6%[46.1 µM]
C[C@H](CO)N1C[C@H](C)[C@H](CN(C)Cc2cccc(F)c2)Oc2ncc(C3=CCCC3)cc2C1=O	nt	nt	11.6	nt
CCOc1ccc2[nH]c3c(NCCCOC)ncnc3c2c1	nt	27.2%	36.3	nt
COc1ccc(/C=N/OCC(=O)NC(c2ccccc2)c2ccccc2)cc1OC	?	7.08µM*	-65.5*	?
COCCN(Cc1cc2cc(C)cc(C)c2nc1Cl)C(=O)Nc1ccccc1	-6.1%	11.6%	1.7	-14.0%
COC(=O)[C@@]1(Cc2ccc(OC)cc2)[C@H]2c3cc(C(=O)N4CCCC4)n(CCn4cc([N+](=O)[O-])nc4C)c3C[C@H]2CN1C(=O)c1ccccc1	25.0%	-9.9%	-73.6*	3.7%
COc1cc2nc(N(C)C)nc(N)c2cc1OC	-15.4%	0.0%	-93.6*	?
CC(=O)Nc1ccc(NC(=O)c2ccc3c(c2)CCN3S(=O)(=O)c2ccc(Cl)cc2)cc1	-10.9%[46.1 µM]	-5.4%	-33.1	?
SMILES	LASV entry inh	FMDV inh	HCMV antiviral	Marburg entry inh
O=C(CCS(=O)(=O)c1ccccc1)Nc1nc(-c2ccccn2)cs1	nt	-24.3%	-103.2*	nt
Cc1ccc2nc(-c3ccc(NC(=O)COC(=O)c4ccc([N+](=O)[O-])o4)cc3)sc2c1	7.08µM*	-63.4%	?	3.98µM*
O=C(C(Cl)Cl)N1c2ccccc2OCC1c1ccccc1 (stereo not given)	-0.9%	?	-61.5*	-21.3%
Cc1nnc(N2CCC(C(=O)NCCc3ccccc3Cl)CC2)c2nn(-c3ccccc3)c(C)c12	-12.8%[46.1 µM]	-16.4%	-91.2*	nt
CCOc1ccc(N(CC(=O)Nc2ccccc2OCC)S(=O)(=O)c2c(C)noc2C)cc1	nt	-28.4%	-86.4*	nt
Cc1c(C(=O)Nc2ccc3c(c2)OCCO3)sc2nc(-c3ccccc3)cn12	?	15.8µM*	-84.3*	?
CCOC(=O)C1CCN(C(=O)CN2c3ccc(CC)cc3-c3ccccc3S2(=O)=O)CC1	23.2%[46.1 µM]	43.4%	-1.9	26.9%[46.1 µM]
COc1ccc(-n2nc(C(=O)N3CCCC(C)C3)c3c4ccccc4n(C)c3c2=O)cc1 (stereo not given)	-5.9%[46.1 µM]	-0.4%	-2.4	14.1%[46.1 µM]
Cc1ccc(NC(=O)c2ccc3c(c2)NC(=O)c2ccccc2S3)c(Cl)c1	nt	-29.3%	-22.9	-7.2%[46.1 µM]
CN1C(C(=O)c2ccccc2)=C(OC(=O)c2ccc(Br)cc2)c2ccccc2S1(=O)=O	13.6%[46.1 µM]	?	-13.8	-9.5%[46.1 µM]
CCOCOCc1cc(OC(C)C)ccc1N1C(=O)C[C@@H](C(=O)OC)[C@H]1c1ccc(OC(C)C)c(OC)c1	nt	nt	-5.6	nt
CC(C)C[C@H]1CN([C@@H](CC(C)C)CN2CCCC2CN2C(=S)NC[C@@H]2Cc2ccc(O)cc2)C(=S)N1CCc1ccccc1 (stereo not given in full)	nt	-20.4%	-80.2*	nt
CC(C)(C)OC(=O)CC[C@@H](C(=O)NCCCCCCCCCCC(=O)N1CCN(C(=O)OC(C)(C)C)CC1)n1cc(CCCCCNC(=O)OC(C)(C)C)nn1	nt	0.0%	-14.3	nt
COc1ccc(S(=O)(=O)N2CCCC(C(=O)NCc3ccncc3)C2)cc1Cl (stereo not given)	16.3%	nt	-65.8*	-4.9%
COc1ccc(C(=Cc2cc(OC)c(OC)cc2[N+](=O)[O-])C(=O)O)cc1	-3.4%	-2.6%	-99.0*	-0.2%
C[C@H]1[C@@H](NS(=O)(=O)c2cc(Cl)cc(Cl)c2)CC[C@@]23CCCN2C(=O)CCC[C@@H]13	nt	nt	-5.0	nt
CCOC(=O)c1cc(-c2ccc(C)cc2)n(CC(=O)Nc2ccc(OC)c(Cl)c2)c1C	nt	15.5%	-91.4*	-19.0%[46.1 µM]
Fc1cnc(N/N=C/c2ccc(-c3ccc(Br)cc3)o2)nc1N1CCOCC1	5.1%[46.1 µM]	-15.9%	5.2	0.2%[46.1 µM]
CCOC(=O)c1ccccc1NC(=O)CN(c1ccccc1)S(=O)(=O)c1ccc(OCC)cc1	-13.7%[46.1 µM]	-23.0%	?	1.5%[46.1 µM]
COc1ccc2c3c(cccc13)C(=O)N(O)C2=O	-23.0%	-11.5%	-60.5*	-29.8%
CN1CCc2cc3c(cc2[C@@H]1[C@@H]1C(=O)Oc2c1ccc1c2OCO1)OCO3	nt	-11.4%	nt	nt
O=C(CCC1CCCC1)N1CCc2c([nH]c3ccccc23)C1c1ccc(Cl)cc1 (stereo not given)	?	-12.9%	-69.2*	nt
Cc1ccc(C)c(N2CCN(C(=O)c3ccc4nc(-c5ccco5)c(-c5ccco5)nc4c3)CC2)c1	0.5%	-19.3%	19.9	?
CNCC[C@@H](Oc1ccccc1C)c1ccccc1	nt	-18.0%	-36.2	nt
O=C(O)c1ccc(/C=C(\c2nc3ccccc3[nH]2)c2nc3ccccc3s2)cc1	18.7%	-11.4%	-30.6	?
SMILES	LASV entry inh	FMDV inh	HCMV antiviral	Marburg entry inh
O=C(Nc1ccc(S(=O)(=O)N2CCCC2)cc1)c1cccs1	?	18.9%	?	-4.7%[46.1 µM]
O=[N+]([O-])c1ccc(C(c2sc3nc(-c4ccco4)nn3c2O)N2CCN(Cc3ccccc3)CC2)cc1 (stereo not given)	12.3%[46.1 µM]	-5.9%	6.2	nt
O=C(CCCc1c[nH]c2ccccc12)N1CCN(S(=O)(=O)c2cccs2)CC1	-28.0%	25.1µM*	-7.3	-26.5%
CC(=O)N1CCc2c(sc3c2c(=O)n(-c2cccc(Cl)c2)c(=O)n3Cc2ccc(F)cc2Cl)C1	-17.6%[46.1 µM]	?	8.8	nt
Cc1cc(-c2ccc(C)c(S(=O)(=O)N(Cc3cccs3)C(C)C)c2)on1	-29.8%[46.1 µM]	0.0%	-77.0*	nt
N#C/C(=N\Nc1cccc([N+](=O)[O-])c1)C(=O)c1ccc(Br)cc1	nt	?	-101.0*	?

Screening data as filed in PubChem.
